Results filed as inconclusive are left out. Active and inactive are the calls of the source. Unless noted, calls come from the whole dose curve.
What was measured:
[1] = Nuclear factor erythroid 2-related factor 2/antioxidant responsive element (Nrf2/ARE) small molecule agonists: qHTS cell viability counter screen in human keratinocytes (AID 1919968; active = well fitted curve in the direction sought with a large enough effect in the repeat runs; an effect the other way counts as inactive or inconclusive; note: nearly all actives have a fitted effect of over 55% in size; note: potency is the fitted concentration of half-maximal effect)
Method in brief: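 Viability counter-screen: KeratinoSens reporter cells, DMSO-delivered compounds, 23 h at 37 C, CellTiter-Fluor fluorescence.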

[2] = Nuclear factor erythroid 2-related factor 2/antioxidant responsive element (Nrf2/ARE) small molecule agonists: luciferase reporter gene qHTS assay in human keratinocytes (AID 1919969); note: nearly all actives have a fitted effect of over 35% in size; note: potency is the fitted concentration of half-maximal effect
[3] = target: KiSS-1 receptor (Homo sapiens) (UniProt Q969F8); assay: Human kisspeptin (KISS1R) small molecule agonists, calcium flux assay in KISS1R-HEK293 cells (AID 1920064; active = well fitted curve in the direction sought with a large enough effect in the repeat runs; an effect the other way counts as inactive or inconclusive)
Method in brief: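 Intracellular calcium mobilization in KISS1R-HEK293 cells was recorded by fluorescence (Ex/Em 480/540) for 3 min following compound addition to cells pre-loaded 1 h with calcium dye.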

[4] = G protein-coupled receptor (GPCR) small molecule agonists, calcium flux assay: HEK293 wild type cell line counter screen (AID 1920065)
Method in brief: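 In this agonist-mode screen, ATP is the positive control and DMSO the vehicle. Cells grow 18 h before a 1 h dye incubation at 37 C; signal is taken at Ex/Em 480/540 over 3 min.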

[5] = p53 small molecule agonists, cell-based qHTS assay with human liver microsomes (AID 1963577);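 note: p53 response element beta-lactamase reporter cells with liver microsomes plus NADPH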
Method in brief: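 16 h, 37 C exposure of p53RE-bla cells to compounds with human liver microsomes and NADPH (0.5 mg/mL final each); detection via LiveBLAzer mixture, 2 h dark at room temperature.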

[6] = p53 small molecule agonists, cell-based qHTS assay with rat liver microsomes (AID 1963578)
Method in brief: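 With rat liver microsomes and NADPH present (0.5 mg/mL final each), p53RE-bla cells are treated with compound for 16 h at 37 C. LiveBLAzer detection mixture is then applied for 2 h at room temperature in the dark.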

[7] = p53 small molecule agonists, cell-based qHTS assay with human liver microsomes: qHTS cell viability counter screen (AID 1963579); note: nearly all actives have a fitted effect of over 45% in size; note: potency is the fitted concentration of half-maximal effect
Method in brief: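 In this multiplexed counter screen, the reporter plates were subsequently treated with CellTiter-Glo so that cell viability, reflected by luminescence, could be recorded for p53RE-bla cells dosed 16 h with compounds under microsomal activation (HLM and NADPH).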

[8] = target: 5-hydroxytryptamine receptor 2A (Homo sapiens) (UniProt P28223); assay: 5-hydroxytryptamine receptor 2A (HTR2A) small molecule antagonists, cell-based qHTS assay (AID 1963586); note: nearly all actives have a fitted effect of over 45% in size
Method in brief: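 Antagonist-mode intracellular calcium assay: DOI (4 nM) added after 5 min compound pre-incubation at room temperature to dye-loaded HTR2A-CHO cells. Fluorescence followed for 3 min, sampled every second.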

[9] = target: Muscarinic acetylcholine receptor M1 (Homo sapiens) (UniProt P11229); assay: Cholinergic receptor muscarinic 1 (CHRM1) small molecule antagonists, cell-based qHTS assay (AID 1963588); note: nearly all actives have a fitted effect of over 40% in size
Method in brief: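 CHRM1-CHO calcium-flux assay, antagonist mode. Cells were seeded 18 h, dye-loaded 1 h at 37 C and given compound for 5 min at RT, then acetylcholine was added at 50nM. FDSS fluorescence was read 3 min; 15 concentrations, three runs.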

[10] = target: Muscarinic acetylcholine receptor M1 (Homo sapiens) (UniProt P11229); assay: Cholinergic receptor muscarinic 1 (CHRM1) small molecule agonists, cell-based qHTS assay (AID 1963589); note: nearly all actives have a fitted effect of over 35% in size
Method in brief: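 Stable CHRM1-CHO cells (human receptor) were incubated 18 h, dye-loaded for 1 h at 37 C and exposed to test compounds for agonist activity, with calcium-dependent fluorescence followed kinetically.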

[11] = p53 small molecule agonists, cell-based qHTS assay with rat liver microsomes: qHTS cell viability counter screen (AID 1963580); note: nearly all actives have a fitted effect of over 45% in size
Method in brief: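 Intracellular ATP, by CellTiter-Glo luminescence, defines viability. HCT-116 p53RE-bla cells, 4,000 per well, were compound-treated in the presence of rat liver microsomes and NADPH for 16 h at 37 C.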

[12] = p53 small molecule agonists, cell-based qHTS assay: qHTS cell viability counter screen (AID 1963581); note: nearly all actives have a fitted effect of over 45% in size
Method in brief: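 Compounds are pinned onto HCT-116 p53RE-bla cells and left 16 h at 37 C. Following the reporter FRET read, ATP is quantified by CellTiter-Glo luminescence after 30 min at room temperature.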

[13] = cAMP Responsive Elements (CRE) small molecule agonists, cell-based qHTS assay (AID 1963590)
Method in brief: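 FRET-based beta-lactamase readout (LiveBLAzer B/G, 2 h RT) quantified CRE activation in HEK 293T CRE-bla cells after 3 h treatment with DMSO-dissolved compounds.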

[14] = target: Beta-2 adrenergic receptor (Homo sapiens) (UniProt P07550); assay: Adrenergic beta2 receptor (ADRB2) small molecule antagonists, cell-based qHTS assay (AID 1963592); note: nearly all actives have a fitted effect of over 50% in size; note: potency is the fitted concentration of half-maximal effect; for activity change, negative = inhibition: series mostly up to about 92 µM
Method in brief: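 Cells (CHO, stable ADRB2 overexpression) incubated 18-20hr at 37C; compounds added from DMSO; agonist mix (1nM isoproterenol, 100uM IBMX, 25uM Ro-20-1724) added; 0.5hr RT; d2-cAMP and anti-cAMP-cryptate added; 1hr RT; 665/615 nm read.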

[15] = target: Beta-2 adrenergic receptor (Homo sapiens) (UniProt P07550); assay: Adrenergic beta2 receptor (ADRB2) small molecule agonists, cell-based qHTS assay (AID 1963593);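 note: CHO cells stably overexpressing human ADRB2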
Method in brief: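 CHO cells stably over-expressing ADRB2 were plated overnight at 37C, then dosed with compounds plus a stimulation mix containing 100uM IBMX and 25uM Ro-20-1724 for 0.5hr at room temperature. cAMP was measured by HTRF competition, 1hr.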

[16] = target: D(2) dopamine receptor (Homo sapiens) (UniProt P14416); assay: Dopamine D2 receptor (DRD2) small molecule agonists, cell-based qHTS assay (AID 1963594); note: nearly all actives have a fitted effect of over 35% in size
Method in brief: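 cAMP accumulation in DRD2-HEK293 cells measured by HTRF after 1 h detection; compounds added 10 min before NKH477 (200nM […]) forskolin-analogue stimulation, 30 min at room temperature, with Ro20-1724 present at 0.1 mM final.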

[17] = target: D(2) dopamine receptor (Homo sapiens) (UniProt P14416); assay: Dopamine D2 receptor (DRD2) small molecule antagonists, cell-based qHTS assay (AID 1963595; active = well fitted inhibition curve with a large enough effect in the signal ratio in the repeat runs, with a control signal flat; the % refers to the signal ratio)
Method in brief: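 HTRF cAMP read-out at 665 and 620 nm emission (340 nm excitation). Antagonist mode: compounds were tested against 12 nM quinpirole in DRD2-HEK293 cells, with 200 nM NKH477 raising cAMP and 0.1 mM Ro20-1724 blocking its breakdown.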

[18] = target: 5-hydroxytryptamine receptor 2A (Homo sapiens) (UniProt P28223); assay: 5-hydroxytryptamine receptor 2A (HTR2A) small molecule agonists, cell-based qHTS assay (AID 1963587); note: nearly all actives have a fitted effect of over 30% in size; note: potency is the fitted concentration of half-maximal effect
Method in brief: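 Kinetic calcium-flux fluorescence (2 min, 1 sec intervals) after compound addition in agonist mode. HTR2A-CHO cells were cultured 18 h, then dye-loaded 1 h at 37 C.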

[19] = cAMP Responsive Elements (CRE) small molecule antagonists, cell-based qHTS assay (AID 1963591; active = well fitted inhibition curve with a large enough effect in the signal ratio in the repeat runs, not every such curve was filed as active; the % refers to the signal ratio)
Method in brief: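 qHTS in CRE-bla HEK 293T cells: compound in DMSO, then 0.25 uM NKH477 (final), 3 h at 37 °C/5% CO2; beta-lactamase FRET read-out after 2 h substrate incubation.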

[20] = target: Gonadotropin-releasing hormone receptor (Homo sapiens) (UniProt P30968); assay: Human gonadotropin-releasing hormone receptor (GnRHR) small molecule agonists, calcium flux assay in GnRHR-HEK293 cells (AID 1920063); note: nearly all actives have a fitted effect of over 35% in size
Method in brief: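 Tox21-format agonist screen using human GnRHR-expressing HEK293 cells and a fluorescent calcium dye; kinetic 3-min fluorescence reading after compound addition, 15-point concentration series run in triplicate.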
% is set by controls: 0 for no effect and ±100 for the full control effect.

Chain of Beta-2 adrenergic receptor (Homo sapiens) (P07550 whole entry, looked up): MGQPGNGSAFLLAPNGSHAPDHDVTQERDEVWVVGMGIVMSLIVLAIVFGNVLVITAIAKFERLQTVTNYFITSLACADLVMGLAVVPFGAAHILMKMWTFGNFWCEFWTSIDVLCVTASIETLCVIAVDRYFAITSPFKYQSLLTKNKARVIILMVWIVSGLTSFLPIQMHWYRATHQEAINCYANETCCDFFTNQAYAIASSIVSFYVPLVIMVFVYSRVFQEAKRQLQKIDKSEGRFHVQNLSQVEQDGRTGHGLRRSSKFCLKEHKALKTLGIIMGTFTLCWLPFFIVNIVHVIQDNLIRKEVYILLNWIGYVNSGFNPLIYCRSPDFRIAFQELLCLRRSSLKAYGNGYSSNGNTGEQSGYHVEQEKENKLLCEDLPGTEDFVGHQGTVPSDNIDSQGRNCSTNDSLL
Chain of Muscarinic acetylcholine receptor M1 (Homo sapiens) (P11229 whole entry, looked up): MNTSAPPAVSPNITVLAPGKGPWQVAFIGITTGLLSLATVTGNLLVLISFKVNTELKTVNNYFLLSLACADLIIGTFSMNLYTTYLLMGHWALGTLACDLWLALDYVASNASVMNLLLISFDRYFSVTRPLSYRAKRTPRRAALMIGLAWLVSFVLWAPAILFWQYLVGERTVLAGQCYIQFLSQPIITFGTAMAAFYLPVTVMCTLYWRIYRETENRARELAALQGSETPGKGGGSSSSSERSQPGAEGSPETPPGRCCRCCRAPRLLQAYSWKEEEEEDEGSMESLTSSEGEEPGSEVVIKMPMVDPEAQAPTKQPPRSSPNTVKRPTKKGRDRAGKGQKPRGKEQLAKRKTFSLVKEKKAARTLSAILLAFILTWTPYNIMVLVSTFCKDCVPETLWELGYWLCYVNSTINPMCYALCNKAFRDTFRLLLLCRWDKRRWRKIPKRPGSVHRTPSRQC
Chain of D(2) dopamine receptor (Homo sapiens) (P14416 whole entry, looked up): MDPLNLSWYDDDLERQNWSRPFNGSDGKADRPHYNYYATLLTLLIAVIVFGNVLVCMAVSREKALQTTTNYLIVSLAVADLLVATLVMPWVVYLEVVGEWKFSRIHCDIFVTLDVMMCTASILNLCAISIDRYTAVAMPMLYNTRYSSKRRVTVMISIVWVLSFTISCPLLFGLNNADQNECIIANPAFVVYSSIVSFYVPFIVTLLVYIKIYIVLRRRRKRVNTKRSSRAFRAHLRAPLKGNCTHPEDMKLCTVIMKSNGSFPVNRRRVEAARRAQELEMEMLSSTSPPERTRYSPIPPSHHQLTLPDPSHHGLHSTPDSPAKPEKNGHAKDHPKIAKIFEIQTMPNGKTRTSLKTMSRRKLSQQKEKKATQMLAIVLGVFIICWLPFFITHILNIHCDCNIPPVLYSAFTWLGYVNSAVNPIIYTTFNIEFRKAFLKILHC
Chain of 5-hydroxytryptamine receptor 2A (Homo sapiens) (P28223 whole entry, looked up): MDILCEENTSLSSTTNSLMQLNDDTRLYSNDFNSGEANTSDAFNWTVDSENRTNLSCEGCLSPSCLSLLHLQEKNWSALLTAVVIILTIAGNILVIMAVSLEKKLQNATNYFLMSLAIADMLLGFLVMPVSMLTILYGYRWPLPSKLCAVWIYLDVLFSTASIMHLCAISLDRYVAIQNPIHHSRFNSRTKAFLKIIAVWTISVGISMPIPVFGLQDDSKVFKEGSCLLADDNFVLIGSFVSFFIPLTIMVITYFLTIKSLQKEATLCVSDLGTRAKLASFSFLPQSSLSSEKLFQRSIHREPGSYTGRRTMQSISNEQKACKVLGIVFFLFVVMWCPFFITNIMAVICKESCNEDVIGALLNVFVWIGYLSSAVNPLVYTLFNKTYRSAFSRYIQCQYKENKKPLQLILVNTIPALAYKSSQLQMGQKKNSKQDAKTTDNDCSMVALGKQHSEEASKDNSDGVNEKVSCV
Chain of KiSS-1 receptor (Homo sapiens) (Q969F8 whole entry, looked up): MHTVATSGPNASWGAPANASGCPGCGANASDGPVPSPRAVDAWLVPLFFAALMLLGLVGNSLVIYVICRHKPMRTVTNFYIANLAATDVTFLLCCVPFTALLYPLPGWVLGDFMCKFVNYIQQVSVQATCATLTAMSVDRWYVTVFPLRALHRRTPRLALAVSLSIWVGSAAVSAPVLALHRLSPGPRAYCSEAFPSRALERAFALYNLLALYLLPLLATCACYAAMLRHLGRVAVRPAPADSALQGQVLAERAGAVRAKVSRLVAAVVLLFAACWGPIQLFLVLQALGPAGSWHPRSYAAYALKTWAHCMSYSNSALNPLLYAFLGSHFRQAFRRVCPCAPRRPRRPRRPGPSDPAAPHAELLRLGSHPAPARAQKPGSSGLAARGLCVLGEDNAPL
Chain of Gonadotropin-releasing hormone receptor (Homo sapiens) (P30968 whole entry, looked up): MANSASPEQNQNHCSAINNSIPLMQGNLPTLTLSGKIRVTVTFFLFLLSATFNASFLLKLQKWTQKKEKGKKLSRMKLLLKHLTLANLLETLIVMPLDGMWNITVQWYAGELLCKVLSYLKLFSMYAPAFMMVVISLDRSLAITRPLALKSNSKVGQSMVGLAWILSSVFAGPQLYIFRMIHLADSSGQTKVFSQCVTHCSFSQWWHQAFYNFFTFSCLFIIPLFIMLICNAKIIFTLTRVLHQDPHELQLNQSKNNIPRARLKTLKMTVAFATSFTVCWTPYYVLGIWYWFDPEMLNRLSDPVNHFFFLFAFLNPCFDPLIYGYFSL

O=C1C=CC(=O)N1c1cccc(N2C(=O)C=CC2=O)c1
active: Potency [1] 54.5 µM | Potency [2] 4.86 µM | Potency [7] 40.8 µM
inactive: Potency [3] | Potency [4] | Potency [5] | Potency [6] | Potency [8] | Potency [9] | Potency [10]

CCCCCCCCCOC(=O)CCCCC(=O)OCCCCCCC
inactive: Potency [1] | Potency [2] | Potency [3] | Potency [4] | Potency [5] | Potency [6] | Potency [7] | Potency [11] | Potency [12] | Potency [8] | Potency [9] | Potency [13] | Potency [15] | Potency [16] | Potency [17]
active: Potency [14] 15.4 µM

Cc1cc(O)c(C(C)C)cc1Cl
inactive: Potency [1] | Potency [2] | Potency [3] | Potency [4] | Potency [5] | Potency [6] | Potency [7] | Potency [11] | Potency [12] | Potency [8] | Potency [18] | Potency [9] | Potency [13] | Potency [15] | Potency [16]

CCCc1ncc(C[n+]2ccccc2C)c(N)n1
inactive: Potency [1] | Potency [2] | Potency [3] | Potency [4] | Potency [5] | Potency [6] | Potency [7] | Potency [11] | Potency [12] | Potency [8] | Potency [9] | Potency [10] | Potency [13] | Potency [19] | Potency [14] | Potency [16]

CCCCC(=O)O[C@]1(C(=O)CO)[C@@H](C)C[C@H]2[C@@H]3CCC4=CC(=O)C=C[C@]4(C)[C@@]3(F)[C@@H](O)C[C@@]21C
inactive: Potency [1] | Potency [2] | Potency [3] | Potency [4] | Potency [5] | Potency [6] | Potency [11] | Potency [12] | Potency [8] | Potency [9] | Potency [10] | Potency [16] | Potency [17]

C[C@]12CC[C@H]3C(=CCc4cc(O)ccc43)[C@@H]1CCC2=O
inactive: Potency [1] | Potency [2] | Potency [3] | Potency [4] | Potency [5] | Potency [7] | Potency [11] | Potency [12] | Potency [8] | Potency [18] | Potency [9] | Potency [10] | Potency [13] | Potency [14] | Potency [15] | Potency [16] | Potency [17]

Cc1cc(C)c(/C=C2\C(=O)Nc3ccccc32)[nH]1
inactive: Potency [1] | Potency [2] | Potency [3] | Potency [4] | Potency [5] | Potency [6] | Potency [7] | Potency [11] | Potency [12] | Potency [8] | Potency [9] | Potency [10] | Potency [16] | Potency [17]
active: Potency [18] 21.3 µM

c1ccc(-c2ccc(-c3ccccc3)cc2)cc1
inactive: activity change, negative = cytotoxicity [1] 1.35% [at 19 µM] | activity, positive = activation [2] 16.6% [at 19 µM] | activity change [20] 1.83% [at 11.8 µM, stronger effect = higher value] | activity change, negative = cytotoxicity [7] 5.03% [at 13.5 µM] | activity change, negative = cytotoxicity [11] -3.67% [at 13.5 µM] | activity change, negative = cytotoxicity [12] -12.2% [at 13.5 µM] | activity, negative = inhibition [8] -2.25% [at 12.7 µM] | activation [18] 13.6% [at 15.9 µM] | activity, negative = inhibition [9] 9.45% [at 12.6 µM] | activation [10] 0.405% [at 15.8 µM] | activation [13] -0.166% [at 19 µM] | activity change, negative = inhibition [19] -3.34% [at 18.9 µM] | activity change, negative = inhibition [14] 0.791% [at 19 µM] | activation [15] 7.35% [at 19 µM] | activation [16] 2.85% [at 19 µM] | activity change, negative = inhibition [17] 0.516% [at 18.9 µM]

From PubChem BioAssay (Tox21)
